Reference: article PMC7862700, “An all-to-all approach to the identification of sequence-specific readers for epigenetic DNA modifications on cytosine”

Key:
Assay in all cases: DAPPL (digital affinity profiling via proximity ligation, sequencing); 10 mM Tris-HCl pH 7.5, 50 mM NaCl, 1 mM DTT, 4% glycerol, room temperature, 30 min; GST-TFs on glutathione beads, 16-mer random dsDNA library, 0.1% formaldehyde crosslink after washing; high values mean tight binding
Details in all cases: protein: recombinant; tags: N-terminal GST; dsDNA, one strand shown
FLI1 = target: T1, FLI1 (Homo sapiens, UniProt Q01543 1-452)
T1 sequence: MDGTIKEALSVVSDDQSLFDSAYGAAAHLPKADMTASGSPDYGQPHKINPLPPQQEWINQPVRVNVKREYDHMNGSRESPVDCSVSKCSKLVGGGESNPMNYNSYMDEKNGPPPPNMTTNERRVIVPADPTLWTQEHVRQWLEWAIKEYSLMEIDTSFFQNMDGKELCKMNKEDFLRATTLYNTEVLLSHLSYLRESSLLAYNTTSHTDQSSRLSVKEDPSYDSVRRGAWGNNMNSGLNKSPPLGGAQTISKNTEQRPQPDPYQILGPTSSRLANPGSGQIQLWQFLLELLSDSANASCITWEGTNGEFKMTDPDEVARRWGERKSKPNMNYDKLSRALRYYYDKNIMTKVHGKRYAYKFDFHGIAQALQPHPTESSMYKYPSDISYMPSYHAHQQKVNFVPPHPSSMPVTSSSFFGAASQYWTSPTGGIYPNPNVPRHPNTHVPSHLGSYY
Summary of the method: (§1)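 Human transcription factors fused to GST were expressed in yeast, captured on glutathione beads, given DNA barcodes and pooled with a GST-only negative control. Pools were incubated with 200 nmole of a 16-mer random double-stranded DNA library in Tris/NaCl/DTT/glycerol buffer at room temperature for 30 min. They were then washed, crosslinked with 0.1% formaldehyde, proximity-ligated (BsaI/T4 ligase, 1 h, 37 °C), PCR-amplified and sequenced on an Illumina NextSeq500. Binding signal is each 6-mer's read frequency for a factor divided by its frequency for the GST control.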

GABPA = target: T2, GABPA (Homo sapiens, UniProt Q06546 1-454)
T2 sequence: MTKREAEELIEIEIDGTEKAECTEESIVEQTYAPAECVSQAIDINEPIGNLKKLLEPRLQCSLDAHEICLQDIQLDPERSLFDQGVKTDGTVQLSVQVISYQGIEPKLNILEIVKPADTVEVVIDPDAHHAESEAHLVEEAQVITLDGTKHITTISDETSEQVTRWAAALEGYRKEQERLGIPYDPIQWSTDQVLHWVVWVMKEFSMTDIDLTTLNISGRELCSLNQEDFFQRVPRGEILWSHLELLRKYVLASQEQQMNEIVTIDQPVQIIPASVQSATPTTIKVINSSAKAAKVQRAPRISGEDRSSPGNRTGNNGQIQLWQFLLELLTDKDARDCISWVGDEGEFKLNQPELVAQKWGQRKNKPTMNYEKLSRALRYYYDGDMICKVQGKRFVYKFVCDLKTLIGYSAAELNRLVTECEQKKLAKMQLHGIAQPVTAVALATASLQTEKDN
Summary of the method: as §1

ERG = target: T3, ERG (Homo sapiens, UniProt P11308 1-479)
T3 sequence: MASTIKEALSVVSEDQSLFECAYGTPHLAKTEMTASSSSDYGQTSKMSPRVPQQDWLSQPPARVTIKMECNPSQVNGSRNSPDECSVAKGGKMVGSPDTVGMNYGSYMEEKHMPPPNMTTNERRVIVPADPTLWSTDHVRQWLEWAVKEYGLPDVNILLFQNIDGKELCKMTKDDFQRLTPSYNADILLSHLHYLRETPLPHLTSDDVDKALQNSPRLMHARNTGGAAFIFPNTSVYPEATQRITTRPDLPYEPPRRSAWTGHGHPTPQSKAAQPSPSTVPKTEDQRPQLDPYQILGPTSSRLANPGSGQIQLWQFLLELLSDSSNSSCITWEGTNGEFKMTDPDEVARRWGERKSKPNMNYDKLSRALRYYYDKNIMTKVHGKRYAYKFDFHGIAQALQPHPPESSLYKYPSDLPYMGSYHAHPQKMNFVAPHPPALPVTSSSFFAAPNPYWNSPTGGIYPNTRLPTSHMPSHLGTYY
Summary of the method: as §1

ELF1 = ELF1 (Homo sapiens, UniProt P32519 1-619)
Summary of the method: as §1

EHF = target: T4, EHF (Homo sapiens, UniProt Q9NZC4 1-300)
T4 sequence: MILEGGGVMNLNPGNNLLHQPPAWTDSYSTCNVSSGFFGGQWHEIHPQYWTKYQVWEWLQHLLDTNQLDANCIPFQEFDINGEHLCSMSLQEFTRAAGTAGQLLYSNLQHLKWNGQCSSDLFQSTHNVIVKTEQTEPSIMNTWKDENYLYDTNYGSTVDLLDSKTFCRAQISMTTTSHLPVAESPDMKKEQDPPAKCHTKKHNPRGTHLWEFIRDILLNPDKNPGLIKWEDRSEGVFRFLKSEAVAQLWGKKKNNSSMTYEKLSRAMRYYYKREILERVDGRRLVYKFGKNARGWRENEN
Summary of the method: as §1

SPIB = SPIB (Homo sapiens, UniProt Q01892 1-262)
Summary of the method: as §1

ELK3 = target: T5, ELK3 (Homo sapiens, UniProt P41970 1-407)
T5 sequence: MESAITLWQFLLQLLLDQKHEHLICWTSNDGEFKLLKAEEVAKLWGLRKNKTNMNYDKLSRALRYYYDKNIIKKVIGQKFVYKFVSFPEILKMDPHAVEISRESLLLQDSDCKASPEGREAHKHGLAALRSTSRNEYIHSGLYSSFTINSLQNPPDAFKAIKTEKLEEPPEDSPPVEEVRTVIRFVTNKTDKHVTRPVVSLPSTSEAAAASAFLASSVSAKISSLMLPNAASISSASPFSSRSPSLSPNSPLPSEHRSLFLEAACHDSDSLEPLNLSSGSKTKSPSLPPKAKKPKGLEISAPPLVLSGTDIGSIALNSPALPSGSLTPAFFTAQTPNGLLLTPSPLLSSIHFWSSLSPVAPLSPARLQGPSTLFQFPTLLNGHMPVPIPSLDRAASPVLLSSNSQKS
Summary of the method: as §1

SPIC = target: T6, SPIC (Homo sapiens, UniProt Q8N5J4 1-248)
T6 sequence: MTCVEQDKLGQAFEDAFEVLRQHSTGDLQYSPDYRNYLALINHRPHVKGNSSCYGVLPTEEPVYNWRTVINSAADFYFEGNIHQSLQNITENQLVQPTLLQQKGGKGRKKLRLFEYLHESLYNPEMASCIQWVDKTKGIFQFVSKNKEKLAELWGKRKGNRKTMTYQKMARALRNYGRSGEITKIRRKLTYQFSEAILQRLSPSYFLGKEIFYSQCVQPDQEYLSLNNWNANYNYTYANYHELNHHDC
Summary of the method: as §1

ELF4 = ELF4 (Homo sapiens, UniProt Q99607 1-663)
Summary of the method: as §1

ELK4 = target: T7, ELK4 (Homo sapiens, UniProt P28324-2 1-405)
T7 sequence: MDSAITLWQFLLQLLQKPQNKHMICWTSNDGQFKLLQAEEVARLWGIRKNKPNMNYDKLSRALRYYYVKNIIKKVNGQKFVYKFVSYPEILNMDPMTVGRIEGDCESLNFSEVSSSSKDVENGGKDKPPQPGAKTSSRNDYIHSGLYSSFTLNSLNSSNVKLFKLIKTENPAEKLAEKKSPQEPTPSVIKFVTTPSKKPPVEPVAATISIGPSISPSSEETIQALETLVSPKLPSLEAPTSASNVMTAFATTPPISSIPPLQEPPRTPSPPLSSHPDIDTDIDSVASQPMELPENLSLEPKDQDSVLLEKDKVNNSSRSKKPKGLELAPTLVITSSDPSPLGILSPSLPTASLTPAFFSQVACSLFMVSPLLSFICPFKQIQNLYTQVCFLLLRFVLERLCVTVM
Summary of the method: as §1

ELF3 = target: T8, ELF3 (Homo sapiens, UniProt P78545 1-371)
T8 sequence: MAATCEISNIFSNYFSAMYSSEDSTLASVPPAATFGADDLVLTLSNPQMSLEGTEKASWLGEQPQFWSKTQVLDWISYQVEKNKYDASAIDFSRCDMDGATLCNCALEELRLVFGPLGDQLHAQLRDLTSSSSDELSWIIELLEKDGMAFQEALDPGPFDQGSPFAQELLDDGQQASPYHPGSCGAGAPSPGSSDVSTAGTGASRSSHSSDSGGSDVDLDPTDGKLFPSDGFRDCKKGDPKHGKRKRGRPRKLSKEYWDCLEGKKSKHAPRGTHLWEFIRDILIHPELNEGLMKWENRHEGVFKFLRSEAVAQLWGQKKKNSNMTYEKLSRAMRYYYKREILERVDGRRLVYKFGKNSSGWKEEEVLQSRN
Summary of the method: as §1

ETV1 = ETV1 (Homo sapiens, UniProt P50549 1-477)
Summary of the method: as §1

ERF = target: T9, ERF (Homo sapiens, UniProt P50548 1-548)
T9 sequence: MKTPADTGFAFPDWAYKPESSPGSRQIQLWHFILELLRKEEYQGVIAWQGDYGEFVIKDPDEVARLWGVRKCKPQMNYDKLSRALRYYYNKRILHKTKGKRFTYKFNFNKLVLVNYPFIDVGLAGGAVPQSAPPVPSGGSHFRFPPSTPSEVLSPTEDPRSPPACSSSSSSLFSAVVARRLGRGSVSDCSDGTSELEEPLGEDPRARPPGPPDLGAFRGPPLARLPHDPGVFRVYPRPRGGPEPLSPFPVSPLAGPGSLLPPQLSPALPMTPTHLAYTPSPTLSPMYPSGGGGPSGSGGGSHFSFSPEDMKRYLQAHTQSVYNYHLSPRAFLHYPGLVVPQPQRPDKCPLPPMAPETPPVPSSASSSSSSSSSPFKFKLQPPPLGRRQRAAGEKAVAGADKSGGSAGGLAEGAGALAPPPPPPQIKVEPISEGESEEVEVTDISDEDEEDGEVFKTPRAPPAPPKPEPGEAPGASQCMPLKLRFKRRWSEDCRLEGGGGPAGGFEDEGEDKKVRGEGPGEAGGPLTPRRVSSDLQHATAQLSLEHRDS
Summary of the method: as §1

ETV3L = target: T10, ETV3L (Homo sapiens, UniProt Q6ZN32 1-361)
T10 sequence: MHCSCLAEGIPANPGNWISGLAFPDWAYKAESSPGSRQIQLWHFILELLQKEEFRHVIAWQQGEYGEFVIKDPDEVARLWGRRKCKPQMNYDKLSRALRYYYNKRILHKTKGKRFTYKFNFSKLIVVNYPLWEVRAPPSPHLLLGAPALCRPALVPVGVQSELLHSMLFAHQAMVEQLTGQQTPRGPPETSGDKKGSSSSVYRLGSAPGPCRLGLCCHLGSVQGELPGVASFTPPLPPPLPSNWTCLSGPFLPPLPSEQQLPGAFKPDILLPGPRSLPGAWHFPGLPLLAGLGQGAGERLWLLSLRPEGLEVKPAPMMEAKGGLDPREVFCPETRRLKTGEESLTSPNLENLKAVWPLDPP
Summary of the method: as §1

ETS2 = target: T11, ETS2 (Homo sapiens, UniProt P15036 1-469)
T11 sequence: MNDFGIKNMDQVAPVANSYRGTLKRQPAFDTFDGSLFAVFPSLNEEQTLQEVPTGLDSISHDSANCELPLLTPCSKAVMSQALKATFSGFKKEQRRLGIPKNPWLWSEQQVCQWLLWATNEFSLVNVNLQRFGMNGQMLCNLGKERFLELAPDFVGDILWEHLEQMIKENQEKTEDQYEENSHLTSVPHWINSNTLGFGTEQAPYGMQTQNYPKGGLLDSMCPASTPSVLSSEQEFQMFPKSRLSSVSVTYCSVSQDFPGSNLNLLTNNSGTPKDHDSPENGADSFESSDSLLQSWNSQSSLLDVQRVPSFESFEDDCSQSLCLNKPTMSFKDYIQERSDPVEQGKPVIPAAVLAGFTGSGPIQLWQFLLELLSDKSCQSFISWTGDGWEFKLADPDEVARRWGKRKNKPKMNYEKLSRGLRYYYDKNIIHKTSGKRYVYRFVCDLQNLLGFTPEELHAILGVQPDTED
Summary of the method: as §1

ETV7 = target: T12, ETV7 (Homo sapiens, UniProt Q9Y603 1-341)
T12 sequence: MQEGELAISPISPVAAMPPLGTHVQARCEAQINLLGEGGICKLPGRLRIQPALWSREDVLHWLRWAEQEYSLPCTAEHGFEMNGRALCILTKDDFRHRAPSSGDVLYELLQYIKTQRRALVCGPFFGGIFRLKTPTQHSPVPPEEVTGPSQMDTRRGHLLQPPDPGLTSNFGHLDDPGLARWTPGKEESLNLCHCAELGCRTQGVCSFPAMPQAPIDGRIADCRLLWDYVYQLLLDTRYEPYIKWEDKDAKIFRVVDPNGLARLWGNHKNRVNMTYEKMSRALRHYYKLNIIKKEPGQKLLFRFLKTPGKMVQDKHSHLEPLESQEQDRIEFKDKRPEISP
Summary of the method: as §1

ETV3 = target: T13, ETV3 (Homo sapiens, UniProt P41162-2 1-143)
T13 sequence: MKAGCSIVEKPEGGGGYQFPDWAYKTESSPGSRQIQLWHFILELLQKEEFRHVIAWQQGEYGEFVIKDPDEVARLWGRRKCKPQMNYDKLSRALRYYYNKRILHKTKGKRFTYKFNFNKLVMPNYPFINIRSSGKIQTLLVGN
Summary of the method: as §1

ETV6 = ETV6 (Homo sapiens, UniProt P41212 1-452)
Summary of the method: as §1

ELF4, sequence (Q99607 whole entry): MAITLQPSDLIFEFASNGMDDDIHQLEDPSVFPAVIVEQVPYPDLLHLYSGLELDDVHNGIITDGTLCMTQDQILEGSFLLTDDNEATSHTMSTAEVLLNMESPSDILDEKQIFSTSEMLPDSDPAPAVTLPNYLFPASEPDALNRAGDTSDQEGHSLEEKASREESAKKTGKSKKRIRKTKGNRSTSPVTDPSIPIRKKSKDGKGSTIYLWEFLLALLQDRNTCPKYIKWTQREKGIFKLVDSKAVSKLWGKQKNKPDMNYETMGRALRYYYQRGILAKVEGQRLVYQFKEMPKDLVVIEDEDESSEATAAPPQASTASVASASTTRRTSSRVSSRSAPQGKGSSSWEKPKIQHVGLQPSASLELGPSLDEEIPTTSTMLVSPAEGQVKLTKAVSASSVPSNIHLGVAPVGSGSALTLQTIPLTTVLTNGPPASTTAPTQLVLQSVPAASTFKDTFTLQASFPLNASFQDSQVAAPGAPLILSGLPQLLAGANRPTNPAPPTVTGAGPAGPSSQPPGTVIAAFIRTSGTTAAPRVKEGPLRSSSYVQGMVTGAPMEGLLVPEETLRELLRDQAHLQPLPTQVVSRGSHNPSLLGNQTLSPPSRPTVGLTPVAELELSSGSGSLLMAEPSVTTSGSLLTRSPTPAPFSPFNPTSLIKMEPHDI
ETV6, sequence (P41212 whole entry): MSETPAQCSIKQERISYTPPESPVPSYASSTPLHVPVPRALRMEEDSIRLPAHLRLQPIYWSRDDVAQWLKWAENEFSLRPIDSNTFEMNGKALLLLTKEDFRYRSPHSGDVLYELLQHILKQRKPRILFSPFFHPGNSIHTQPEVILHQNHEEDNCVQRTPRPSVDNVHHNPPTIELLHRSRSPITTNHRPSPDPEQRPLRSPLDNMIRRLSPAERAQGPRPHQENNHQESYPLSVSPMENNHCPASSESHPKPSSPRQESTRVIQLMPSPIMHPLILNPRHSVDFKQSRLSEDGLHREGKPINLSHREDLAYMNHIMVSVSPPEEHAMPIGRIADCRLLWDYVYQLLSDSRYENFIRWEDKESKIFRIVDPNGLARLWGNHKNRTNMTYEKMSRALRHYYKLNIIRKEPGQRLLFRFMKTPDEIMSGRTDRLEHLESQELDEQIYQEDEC
SPIB, sequence (Q01892 whole entry): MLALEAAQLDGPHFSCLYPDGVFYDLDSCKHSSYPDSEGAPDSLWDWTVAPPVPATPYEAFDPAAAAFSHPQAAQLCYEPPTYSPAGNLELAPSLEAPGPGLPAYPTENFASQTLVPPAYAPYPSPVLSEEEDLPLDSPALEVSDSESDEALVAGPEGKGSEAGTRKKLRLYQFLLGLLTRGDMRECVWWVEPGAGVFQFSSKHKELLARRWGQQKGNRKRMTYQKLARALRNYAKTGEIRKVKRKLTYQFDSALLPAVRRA
ETV1, sequence (P50549 whole entry): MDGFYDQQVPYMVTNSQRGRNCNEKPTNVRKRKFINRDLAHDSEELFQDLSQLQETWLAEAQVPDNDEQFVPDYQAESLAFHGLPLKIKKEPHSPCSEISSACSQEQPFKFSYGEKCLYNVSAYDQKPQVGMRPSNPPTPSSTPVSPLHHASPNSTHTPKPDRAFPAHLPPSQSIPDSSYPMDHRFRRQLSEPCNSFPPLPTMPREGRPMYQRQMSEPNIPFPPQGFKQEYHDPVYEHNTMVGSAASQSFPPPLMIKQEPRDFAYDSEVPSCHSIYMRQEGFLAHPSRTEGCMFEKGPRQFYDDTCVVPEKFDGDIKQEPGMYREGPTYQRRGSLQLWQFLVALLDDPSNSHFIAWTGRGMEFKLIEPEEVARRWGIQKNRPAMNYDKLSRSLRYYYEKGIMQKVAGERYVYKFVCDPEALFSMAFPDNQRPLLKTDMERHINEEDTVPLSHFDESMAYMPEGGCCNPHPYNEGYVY
ELF1, sequence (P32519 whole entry): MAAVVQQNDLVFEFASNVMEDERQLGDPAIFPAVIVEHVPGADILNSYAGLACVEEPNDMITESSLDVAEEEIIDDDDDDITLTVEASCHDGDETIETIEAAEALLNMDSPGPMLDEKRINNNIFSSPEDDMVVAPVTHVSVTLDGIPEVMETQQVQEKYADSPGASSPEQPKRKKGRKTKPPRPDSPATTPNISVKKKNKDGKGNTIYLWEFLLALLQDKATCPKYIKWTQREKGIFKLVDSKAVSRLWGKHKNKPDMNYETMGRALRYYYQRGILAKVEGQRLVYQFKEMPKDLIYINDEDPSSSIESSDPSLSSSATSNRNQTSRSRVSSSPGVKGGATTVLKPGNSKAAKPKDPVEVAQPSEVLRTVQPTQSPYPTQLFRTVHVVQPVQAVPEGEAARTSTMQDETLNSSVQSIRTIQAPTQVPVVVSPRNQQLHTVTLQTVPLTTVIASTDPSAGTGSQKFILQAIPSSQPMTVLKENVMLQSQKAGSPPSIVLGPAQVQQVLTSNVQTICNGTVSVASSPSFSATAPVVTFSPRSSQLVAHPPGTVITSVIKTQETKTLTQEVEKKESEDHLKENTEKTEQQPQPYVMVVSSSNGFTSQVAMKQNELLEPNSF

In the case of TTGCCA, the binding signal (FLI1) is reported as 1.07 fold enrichment (6-mer frequency, TF over GST control), the binding signal (GABPA) is reported as 1.13 fold enrichment (6-mer frequency, TF over GST control) and the binding signal (ERG) is reported as 1.08 fold enrichment (6-mer frequency, TF over GST control). For the same sequence, the binding signal (ELF1) was 1.03 fold enrichment (6-mer frequency, TF over GST control), the binding signal (EHF) was 1.12 fold enrichment (6-mer frequency, TF over GST control) and the binding signal (SPIB) was 1.02 fold enrichment (6-mer frequency, TF over GST control). The binding signal (ELK3) was 1.05 fold enrichment (6-mer frequency, TF over GST control), the binding signal (SPIC) was 1.16 fold enrichment (6-mer frequency, TF over GST control) and the binding signal (ELF4) was 1.07 fold enrichment (6-mer frequency, TF over GST control). The binding signal (ELK4) was 1.15 fold enrichment (6-mer frequency, TF over GST control), the binding signal (ELF3) was 1.17 fold enrichment (6-mer frequency, TF over GST control) and the binding signal (ETV1) was 1.06 fold enrichment (6-mer frequency, TF over GST control). For the same sequence, the binding signal (ERF) was 1.23 fold enrichment (6-mer frequency, TF over GST control), the binding signal (ETV3L) was 1 fold enrichment (6-mer frequency, TF over GST control) and the binding signal (ETS2) was 1.05 fold enrichment (6-mer frequency, TF over GST control). The binding signal (ETV7) was 1.03 fold enrichment (6-mer frequency, TF over GST control), the binding signal (ETV3) was 1.12 fold enrichment (6-mer frequency, TF over GST control) and the binding signal (ETV6) was 1.06 fold enrichment (6-mer frequency, TF over GST control).
